Compounds with a hit are over-represented: about 2.4% of the library has one in this group of screens.
Pol kappa inh: inhibitors of human DNA polymerase kappa; Q9UBT6; purified Pol kappa, fluorescent DNA synthesis assay, 10 min; Potency, µM (titrated, usually from 107 µM), inactives show at the top dose activity, negative = inhibition, actives largely listed as inhibitors; actives 0.53% (n = 400,000); further: on the % scale 0 is the no-effect control and ±100 the full control effect
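Activity was followed as the change in fluorescence between reads at 0 and 10 min after starting the reaction with 50 nM substrate. Beforehand, 10 nM polymerase had been preincubated with compound for 15 min at room temperature.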
FEN1 inh: human FEN1 inhibition; P39748; Recombinant FEN1 flap cleavage, fluorescence, 15 min; Potency, µM (titrated, usually from 114 µM), without a hit: at the top dose activity change, negative = inhibition, most hits filed as inhibitors; actives 0.35% (n = 390,000); AID 588795; further: on the % scale 0 is the no-effect control and ±100 the full control effect; nearly all actives have a fitted effect of over 65% in size
Target sequence (P39748 whole entry, looked up): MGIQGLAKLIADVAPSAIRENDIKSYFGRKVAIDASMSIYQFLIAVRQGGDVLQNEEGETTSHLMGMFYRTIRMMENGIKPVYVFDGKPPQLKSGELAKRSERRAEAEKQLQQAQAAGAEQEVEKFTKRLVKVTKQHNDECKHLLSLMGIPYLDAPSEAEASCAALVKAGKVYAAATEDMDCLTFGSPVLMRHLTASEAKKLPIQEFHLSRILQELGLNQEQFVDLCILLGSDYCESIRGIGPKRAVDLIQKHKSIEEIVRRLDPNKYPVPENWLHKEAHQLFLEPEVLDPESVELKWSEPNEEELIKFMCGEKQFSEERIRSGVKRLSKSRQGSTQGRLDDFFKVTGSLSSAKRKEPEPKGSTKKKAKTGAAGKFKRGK
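Read-out was taken twice, immediately and after 15 min, following addition of 50 nM substrate to 10 nM FEN1 that had sat with test compound for 15 min at room temperature. Curves came from a four-parameter Hill model.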
POLI inh: blocks human DNA polymerase iota activity; Potency, µM (titrated, usually from 115 µM), inactives show at the highest dose activity, negative = inhibition, most hits filed as inhibitors; Pol iota fluorescent replication assay, 10 min; actives 1% (n = 390,000); Q9UNA4; AID 588590
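Fluorescent replication assay read twice, at 0 min and 10 min after adding 50 nM (final) substrate. Enzyme (10 nM) and compounds were first incubated 15 min at room temperature; enzyme-free buffer wells were negative controls.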
Pol beta inh: blocks human DNA polymerase beta activity. P06746. Pol beta primer extension/strand displacement, fluorescence kinetic. Potency, µM (doses to about 114 µM), for the others: top-dose activity change, negative = inhibition, actives largely listed as inhibitors. actives 1.3% (n = 340,000). AID 485314; further: on the % scale 0 is the no-effect control and ±100 the full control effect
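Homogeneous kinetic assay of primer extension and strand displacement by 10 nM Pol beta, preincubated 15 min at room temperature with compound before 50 nM substrate (final) was added. Read at 0 and 10 min; four-parameter Hill fit.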
PGK inhibitor: inhibitors of T. brucei phosphoglycerate kinase; Potency, µM (doses to about 57.5 µM), for the others: at the highest dose activity change, negative = inhibition, most hits filed as inhibitors; P07378; actives 0.043% (n = 380,000); PGK/GAPDH coupled, Kinase-Glo luminescence, 60 min; further: on the % scale 0 is the no-effect control and ±100 the full control effect; nearly all actives have a fitted effect of over 60% in size
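Recombinant glycosomal PGK reaction used 1,3-bisphosphoglycerate generated in-well by GAPDH (100nM final) in 100mM TEA pH 7.6, 5mM MgCl2, 0.01% Tween-20. After 60 minutes at room temperature, ATP was read by Kinase-Glo Plus luminescence end-point.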
Pol eta inh: inhibitors of human DNA polymerase eta | Potency, µM (doses to about 114 µM), inactives show top-dose activity change, negative = inhibition, most hits filed as inhibitors | recombinant Pol eta, fluorescent DNA replication assay | actives 1.2% (n = 390,000) | Q9Y253; further: on the % scale 0 is the no-effect control and ±100 the full control effect
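Fluorescent replication assay: 50 nM final substrate added after a 15 min room-temperature compound preincubation with 10 nM enzyme. Signal taken at 0 min and again at 10 min.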
Starred values were filed as active, the others as inactive; i = inactive; ? = inconclusive; . = no result given; ! = repeats disagree; [ ] = another dose, or the depositor's remark. The call rests on the fitted dose curve; in most records, active means well fitted curve in the direction sought with a large enough effect; inconclusive means small, poorly fitted or top-dose-only effect, or another doubt; inactive means no such curve, though single readings can be large; an effect the other way counts as inactive or inconclusive. Potency means the concentration at half of the fitted maximal effect.

SMILES	Pol kappa inh	FEN1 inh	POLI inh	Pol beta inh	PGK inhibitor	Pol eta inh
COc1ccc2[nH]c3c(NCc4ccco4)ncnc3c2c1	-22.4%	?	79.4µM*!	?	i	?
Cc1c(C(=O)OCC(=O)NCc2ccco2)cccc1[N+](=O)[O-]	-30.2%	-3.0%	56.2µM*	.	-11.1%	25.1µM*
COc1ccc(S(=O)(=O)N2CN(Cc3ccco3)c3nc4ccccc4nc32)cc1	-9.5%	-3.6%	?	-10.5%	-7.6%	79.4µM*
CCCCCCCCCCCCCCCCOCCOCCOCCOCCOCCOCCOCCOCCOCCOCCOCCOCCOCCOCCOCCOCCOCCOCCOCCOCCO	5.4%[19.4 µM]	.	.	.	.	.
COc1ccc(NC(=O)CSc2nc(-c3ccco3)nc3cc(=O)[nH]n23)cc1Cl	-37.2%	-17.6%	79.4µM*	-33.9%	-4.1%	?
O=c1[nH]c2ccc(S(=O)(=O)Nc3cc(Cl)ccc3O)cc2o1	?	-5.7%	?	?	-2.3%	89.1µM*
COc1ccc2nc(NC(=O)c3nc(S(=O)(=O)Cc4ccccc4F)ncc3Cl)sc2c1	?	5.4%	?	5.62µM*	-6.0%	?
S=C1Nc2ccccc2CS1	.	.	.	.	-8.0%	-11.9%
C#CCOC(=O)c1ccccc1C(=O)O	-8.0%	-4.2%	79.4µM*	-0.1%	-3.0%	5.7%
Cc1ccccc1-c1cc(Nc2ccc(F)cc2)ncn1	-16.1%[60.1 µM]	.	.	.	.	.
COc1ccc(-n2c(=O)c3c4c(sc3n(Cc3ccc(C)cc3C)c2=O)CCC4)c(OC)c1	-13.8%	3.4%	-8.6%	2.7%	i	-5.1%
O=C(Cn1ncc2c3ccccc3n(Cc3cccc(Cl)c3)c2c1=O)Nc1ccc(F)cc1F	?	3.4%	?	22.4µM*	6.0%	?
CC(=O)c1cccc(-n2c(CCC(=O)O)ccc2-c2cccs2)c1	-33.7%	-1.1%	50.1µM*	?	.	?
Cc1ccc2nccnc2c1	7.5%	-6.1%	-17.9%	.	.	.
COc1cc2nc(N3CCCCC3)nc(NC3CC3)c2cc1OC	-25.9%	?	1.7%	.	.	.
Cc1cccc2cc(-c3nc4ccc(C(=O)O)cc4[nH]3)c(=O)oc12	?	-23.1%	?	?	-10.2%	22.4µM*
O=C(/C=C/c1ccco1)Nc1cccc2cccnc12	28.2µM*	?	6.31µM*	39.8µM*	-2.9%	28.2µM*
O=C(c1c[nH]c2ccc(S(=O)(=O)Nc3ccccc3F)cc2c1=O)N1CCCCCC1	-15.4%	-11.6%	?	16.5%	6.5%	-0.2%
CN(Cc1ccco1)C(=O)CCc1nc2sc3c(c2c(=O)[nH]1)CCCC3	?	-13.3%	44.7µM*	7.7%	-4.3%	?
O=C(OC(C(=O)N1CCOCC1)c1ccccc1)c1c2c(nc3ccccc13)CCCC2 (configuration not stated)	-4.0%	-0.8%	8.0%	.	.	.
Cc1oc(C)c2c(=O)cc(-c3ccc4c(c3)OCO4)cc(OC(=O)c3ccccc3Br)c12	?	-15.7%	?	?	-8.1%	?
Cc1c2cnn(-c3ccccc3)c(=O)c2c(C)n1CC(=O)NCc1ccccc1Br	-5.2%	17.4%	19.5%	17.1%	.	.
COc1ccc(CN(C)c2ccc(-c3nc(C)no3)cc2[N+](=O)[O-])cc1	-8.2%	-4.6%	14.4%	-1.2%	i	-7.5%
CCn1c(SCC(=O)NC(=O)NCc2ccco2)nc2sc(C)c(C)c2c1=O	?	3.3%	28.2µM*	20µM*	-0.5%	?
C=CCNC(=O)c1ccc(C2SCC(=O)N2Cc2ccco2)cc1 (configuration not stated)	?	12.7%	44.7µM*	?	-9.5%	?
SMILES	Pol kappa inh	FEN1 inh	POLI inh	Pol beta inh	PGK inhibitor	Pol eta inh
CC(=O)Nc1ccc(NC(=O)CSc2ncnc3sc(C)c(C)c23)cc1	-1.4%	1.3%	98.3%	-3.1%	-1.1%	-3.4%
COc1ccc(S(=O)(=O)CCC(=O)NCc2ccc(C)o2)cc1	-3.8%	9.4%	7.1%	26.2%	-0.6%	-2.8%
Cc1nnc(NC(=O)CSc2nnc3c(n2)[nH]c2ccccc23)s1	-7.4%	-15.2%	-22.3%	13.6%	-0.4%	10.8%
COc1cc(/C=C2\SC(=S)N(NC(=O)c3cccc(O)c3)C2=O)ccc1O	-39.9%	?	39.8µM*	15.8µM*	-14.1%	?
CCOC(=O)C1(CC2CC2)CCN(Cc2ccc(OC)cc2F)CC1	-23.9%	-0.9%	156.3%	89.1µM*	-6.4%	-21.0%
CCOc1ccccc1NC(=O)c1nc2nc(C)cc(C(F)F)n2n1	-5.8%[60.1 µM]	0.3%	24.4%	-0.8%	-3.9%	-2.4%
O=C(CCl)N1CCN2C(=O)c3ccccc3C12c1ccc(Cl)cc1 (configuration not stated)	1.9%	2.2%	68.9%	-21.2%	-1.1%	79.4µM*
CC(C)(C)n1ncc2c(=O)n(Cc3ccc(C#N)c(F)c3)cnc21	6.2%	-2.6%	10.5%	.	.	.
Clc1ccc2c(N/N=C/c3ccccc3Br)ccnc2c1	0.0%	-35.4%	-11.5%	22.4µM*	-0.6%	-0.9%
COC(=O)CCC(=O)OC1(C)C(=O)C=C2C=C(C3CC3)N(Cc3ccco3)C=C2C1=O (configuration not stated)	-2.5%	-18.2%	50.4%	-20.0%	-7.5%	-1.6%
O=c1c2c3c(sc2n(CCN2CCCC2)c(=O)n1Cc1ccco1)CCCCC3	-20.7%	-10.0%	17.9%	?	2.0%	2.6%
CC(Oc1ccc(O)cc1)(P(=O)(O)O)P(=O)(O)O	12.6µM*	.	.	.	.	.
O=C(/C=C/c1ccco1)NC(=S)Nc1cccc(-c2nc3ccccc3s2)c1	-23.1%	-13.7%	?	.	-10.1%	?
COc1ccc(C(=O)N/C(=C\c2ccc(OC)c(OC)c2)C(=O)N2CCCCC2)cc1	2.1%	-0.5%	114.8%	27.0%	4.9%	-5.9%
CC1=CC(=C(c2ccc(N)cc2)c2ccc(N)cc2)C=CC1=N	3.5%[19.4 µM]	?	-21.1%	.	.	.
CCN(CC)S(=O)(=O)c1cccc(C(=O)N/N=C/c2cccc(O)c2O)c1	-42.1%	-15.6%	20µM*	7.9%	-1.8%	-5.0%
Oc1ccc(NCc2ccccc2OCc2ccccc2)cc1	-10.8%	?	7.08µM*	4.9%	-9.4%	?
CCOC(=O)c1cnc2ccccc2c1Nc1cccc(OC)c1	-9.1%[60.1 µM]	-19.5%	-3.3%	-16.9%	i	-10.5%
N#CCC(=O)Nc1ccc(C(=O)OCC(=O)c2ccc3c(c2)NC(=O)CO3)cc1	?	?	22.4µM*	.	-9.1%	?
COc1ccccc1CNC(=O)CSC1=Nc2ccccc2N=C(c2ccc(F)cc2)C1	-8.0%[60.1 µM]	-4.7%	-9.4%	0.3%	-6.4%	5.8%
COc1ccc(NS(=O)(=O)c2ccc(C)c(C(=O)O)c2)cc1	-9.5%	-5.2%	?	44.7µM*	-3.5%	79.4µM*
CCNC(=O)NC(=O)COc1ccccc1C#N	-3.9%	5.4%	-4.2%	11.1%	-11.7%	0.4%
